The values below come from PubChem BioAssay (Tox21).

Test [1] is described as follows: qHTS assay to test for compound auto fluorescence at 460 nm (blue) in HEK293 cell free culture (AID 720681). Put shortly:
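Test compounds were pinned into cell-free culture medium (DMEM with 10% FBS) and fluorescence was read directly at Ex/Em 405/460 nm. Signals were expressed as fluorescence equivalents of triamterene, with DMSO vehicle as control.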

Test [2] can be described thus: qHTS assay to test for compound auto fluorescence at 535 nm (green) in HEK293 cell free culture (AID 720682). Put shortly:
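No cells present: wells hold DMEM supplemented with 10% FBS, into which compound or vehicle is pinned. Green emission is then recorded (485 nm excitation, 535 nm emission) and scaled to fluorescein.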

The nature of test [3]: qHTS assay to test for compound auto fluorescence at 590 nm (red) in HEK293 cell free culture (AID 720683). Put shortly: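 Tox21 10K library compounds were pinned into cell-free DMEM with 10% FBS and fluorescence was read at excitation 540 nm. Activity is expressed as Rose Bengal sodium equivalency.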
(qHTS replaces the single test concentration by a dilution series.)

Test [4] in a line: qHTS assay to test for compound auto fluorescence at 590 nm (red) in HepG2 cell free culture (AID 720684). Put shortly: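 Measured in medium alone (MEM containing 10% FBS) following pintool addition of compound; emission at 590 nm with 540 nm excitation, referenced to Rose Bengal sodium.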
The nature of test [5]: qHTS assay to test for compound auto fluorescence at 460 nm (blue) in HepG2 cell free culture (AID 720685). Put shortly: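 Compound (23 nL) or DMSO pinned into cell-free MEM with 10% FBS; blue fluorescence read at 405/460 nm excitation/emission, expressed as auto-fluorescence equivalency to triamterene.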
Test [6] is described as follows: qHTS assay to test for compound auto fluorescence at 535 nm (green) in HepG2 cell free culture (AID 720686).
A short description of test [7]: qHTS assay to test for compound auto fluorescence at 460 nm (blue) in HepG2 cells (AID 720687). The method, boiled down: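 Cells (2,000/well in MEM with 10% FBS) attached overnight at 37 C, then were exposed to compound or DMSO for 1 hr at 37 C, 5% CO2. Fluorescence read at Ex/Em 405/460 nm, expressed as triamterene-equivalent signal.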
Test [8] is described as follows: qHTS assay to identify small molecule antagonists of the glucocorticoid receptor (GR) signaling pathway - cell viability counter screen (AID 720693). Further: nearly all actives have a fitted effect of over 55% in size.
A short description of test [9]: qHTS assay to identify small molecule antagonists of the androgen receptor (AR) signaling pathway - cell viability counter screen (AID 743033; further: nearly all actives have a fitted effect of over 45% in size).
For test [10], the target named is Androgen receptor (Homo sapiens) (UniProt P10275). The experiment in a line: qHTS assay to identify small molecule antagonists of the androgen receptor (AR) signaling pathway (AID 743035; active means well fitted inhibition curve with a large enough effect in the signal ratio in the repeat runs, not every such curve was filed as active; the % refers to the signal ratio). The method, boiled down:
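Cell line: GeneBLAzer AR-UAS-bla GripTite (HEK293). Stimulus: R1881 added after compound. Exposure: 16 h, 37C, 5% CO2. Readout: LiveBLAzer B/G FRET fluorescence after 2 h at room temperature.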

The target is the same in test [11]. In words: qHTS assay to identify small molecule agonists of the androgen receptor (AR) signaling pathway (AID 743036; active means well fitted activation curve with a large enough effect in the signal ratio in the repeat runs, with a control signal flat, not every such curve was filed as active; the % refers to the signal ratio). Put shortly:
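Quantitative HTS of the Tox21 10K library in HEK293 cells bearing a stably integrated UAS-controlled beta-lactamase reporter. Compound exposure lasted 16 h at 37C. Reporter activity was detected by FRET substrate fluorescence after 2 h at room temperature.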

The target is the same in test [12]. The experiment in a line: qHTS assay to identify small molecule agonists of the androgen receptor (AR) signaling pathway using the MDA cell line (AID 743040; further: nearly all actives have a fitted effect of over 20% in size). Put shortly: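 Luminescence from ONE-Glo, read after 30 min at room temperature, reflects MMTV-driven luciferase in MDA-kb2 cells (AR- and GR-responsive). Treatment lasted 16 h at 37C, 0% CO2.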
Test [13] shares this target. The experiment in a line: qHTS assay to identify small molecule antagonists of the androgen receptor (AR) signaling pathway using the MDA cell line (AID 743042; further: nearly all actives have a fitted effect of over 55% in size). Put shortly:
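MDA-kb2 cells (human breast carcinoma, stably carrying an MMTV-luciferase reporter responsive to AR and GR) were plated at 3,000 cells/well and preincubated 5 hr at 37C, then given compound plus R1881 agonist for 16 h. ONE-Glo luminescence was read.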

Test [14] can be described thus: qHTS assay for identifying genotoxic compounds that show differential cytotoxicity against isogenic chicken DT40 cell lines with known DNA damage response pathways - wild type cell line (AID 743012). Further: nearly all actives have a fitted effect of over 60% in size. Further: potency means the concentration at half of the fitted maximal effect. The method, boiled down:
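Quantitative HTS on parental DT40 cells: 40 h compound treatment at 37 C/5% CO2, with viability then determined by CellTiter-Glo luminescence. Values serve as the DNA repair-proficient reference for differential cytotoxicity.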

Test [15] is described as follows: qHTS assay for identifying genotoxic compounds that show differential cytotoxicity against isogenic chicken DT40 cell lines with known DNA damage response pathways - Rev3 mutant cell line (AID 743014). Further: nearly all actives have a fitted effect of over 55% in size. Further: potency means the concentration at half of the fitted maximal effect.
A short description of test [16]: qHTS assay to identify small molecule antagonists of the androgen receptor (AR) signaling pathway using the MDA cell line - cell viability counter screen (AID 743041; further: nearly all actives have a fitted effect of over 45% in size). The method, boiled down: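 Viability counter screen run alongside the AR antagonist reporter: cells seeded 5 h before compound, R1881 added, 16 h incubation at 37C without CO2, fluorescent CellTiter-Fluor signal quantified.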

The nature of test [17]: qHTS assay for identifying genotoxic compounds that show differential cytotoxicity against isogenic chicken DT40 cell lines with known DNA damage response pathways - Rad54/Ku70 mutant cell line (AID 743015). Further: nearly all actives have a fitted effect of over 60% in size.
For test [18], the target named is Glucocorticoid receptor (Homo sapiens) (UniProt P04150). In words: qHTS assay to identify small molecule agonists of the glucocorticoid receptor (GR) signaling pathway (AID 720691; active means well fitted activation curve with a large enough effect in the signal ratio in the repeat runs, not every such curve was filed as active; the % refers to the signal ratio). Put shortly:
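Beta-lactamase reporter activity, read as fluorescence intensity, was measured in GR-bla HeLa cells exposed to compounds for 18 h at 37 C and then loaded with LiveBLAzer B/G FRET substrate for 2 h at room temperature.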

Test [19] has the same target. In words: qHTS assay to identify small molecule antagonists of the glucocorticoid receptor (GR) signaling pathway (AID 720692; active means well fitted inhibition curve with a large enough effect in the signal ratio in the repeat runs, not every such curve was filed as active; the % refers to the signal ratio). The method, boiled down:
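Fluorescence from cleaved LiveBLAzer B/G FRET substrate reports GRE-driven beta-lactamase in HeLa cells; compounds are tested against 5 nM dexamethasone (final) over 18 h at 37 C, substrate incubation 2 h at room temperature.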

A number with no mark means an inactive call. Inconclusive results are not listed. Active and inactive are the calls of the source. Unless noted, the call rests on the fitted dose curve; in most records, active means well fitted curve in the direction sought with a large enough effect in the repeat runs; inconclusive means weak or mixed curves; inactive means no such curve, though single readings can be large; an effect the other way counts as inactive or inconclusive.

Sequence of Glucocorticoid receptor (Homo sapiens) (P04150 whole entry, looked up): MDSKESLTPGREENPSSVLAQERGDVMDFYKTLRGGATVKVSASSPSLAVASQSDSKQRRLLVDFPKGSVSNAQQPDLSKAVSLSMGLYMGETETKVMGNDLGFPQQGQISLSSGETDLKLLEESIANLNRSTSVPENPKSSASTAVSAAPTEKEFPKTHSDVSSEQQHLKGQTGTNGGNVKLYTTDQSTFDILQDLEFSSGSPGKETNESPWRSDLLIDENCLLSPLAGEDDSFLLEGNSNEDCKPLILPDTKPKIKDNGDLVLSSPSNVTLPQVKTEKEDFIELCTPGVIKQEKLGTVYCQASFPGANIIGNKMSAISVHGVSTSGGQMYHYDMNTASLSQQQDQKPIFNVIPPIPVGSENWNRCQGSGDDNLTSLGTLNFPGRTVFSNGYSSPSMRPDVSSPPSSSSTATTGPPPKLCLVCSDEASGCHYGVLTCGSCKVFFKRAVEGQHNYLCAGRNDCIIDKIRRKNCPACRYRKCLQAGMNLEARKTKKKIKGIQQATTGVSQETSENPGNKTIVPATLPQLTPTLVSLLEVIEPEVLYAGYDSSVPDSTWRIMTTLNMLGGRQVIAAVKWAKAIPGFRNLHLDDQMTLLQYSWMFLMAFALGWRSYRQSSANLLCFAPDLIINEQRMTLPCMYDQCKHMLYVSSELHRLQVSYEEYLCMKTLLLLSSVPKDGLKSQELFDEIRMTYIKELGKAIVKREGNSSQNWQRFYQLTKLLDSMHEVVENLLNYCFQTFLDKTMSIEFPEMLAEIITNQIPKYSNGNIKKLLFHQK
Sequence of Androgen receptor (Homo sapiens) (P10275 whole entry, looked up): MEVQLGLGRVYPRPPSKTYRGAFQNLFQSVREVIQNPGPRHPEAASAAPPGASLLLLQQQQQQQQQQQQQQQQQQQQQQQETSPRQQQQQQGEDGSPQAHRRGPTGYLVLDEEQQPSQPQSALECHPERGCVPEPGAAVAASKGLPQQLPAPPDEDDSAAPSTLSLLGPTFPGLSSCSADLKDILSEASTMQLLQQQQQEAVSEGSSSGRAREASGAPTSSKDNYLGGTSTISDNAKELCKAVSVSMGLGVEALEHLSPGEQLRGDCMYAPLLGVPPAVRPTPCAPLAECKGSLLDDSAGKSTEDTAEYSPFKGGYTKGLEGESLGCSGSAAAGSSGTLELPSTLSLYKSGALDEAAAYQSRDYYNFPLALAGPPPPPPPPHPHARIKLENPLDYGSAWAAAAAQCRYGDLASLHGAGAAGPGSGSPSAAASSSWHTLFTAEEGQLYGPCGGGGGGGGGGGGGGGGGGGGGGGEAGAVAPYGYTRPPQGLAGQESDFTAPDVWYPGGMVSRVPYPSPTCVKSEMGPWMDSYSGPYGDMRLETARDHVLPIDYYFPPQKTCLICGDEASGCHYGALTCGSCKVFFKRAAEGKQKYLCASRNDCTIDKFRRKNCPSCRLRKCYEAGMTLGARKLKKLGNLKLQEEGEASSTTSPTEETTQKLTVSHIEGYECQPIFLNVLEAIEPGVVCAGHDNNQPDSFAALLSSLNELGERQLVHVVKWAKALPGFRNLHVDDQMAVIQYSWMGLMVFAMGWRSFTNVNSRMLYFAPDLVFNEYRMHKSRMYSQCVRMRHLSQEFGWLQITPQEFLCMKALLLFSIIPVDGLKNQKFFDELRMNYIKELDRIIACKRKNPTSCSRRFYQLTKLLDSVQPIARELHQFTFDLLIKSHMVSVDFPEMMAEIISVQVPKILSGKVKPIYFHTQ

`NC(CO)C(=O)NNCc1ccc(O)c(O)c1O` (centres undefined): the call in [1], in test [2], in test [3], in test [4], in [5] and in [6] was inactive. Moreover, the compound was classed as inactive in test [7], in test [8], in test [11] and in [12]. Besides, the Potency result in test [9], in test [10] and in test [13] was “inactive” throughout.
With `C=C(C)C(=O)OCc1ccccc1`, the call in test [1], in [2], in [3], in test [5] and in [7] was inactive. Further, the Potency entry in test [14], in [15], in [9] and in test [16] was “inactive” throughout.
`CCCCCOC(=O)CCC`: the result in [1], in [2], in test [3], in test [5], in test [6] and in [7] was inactive. In test [8], the compound was called inactive. The Potency result in [14], in [15], in [17], in test [9] and in test [16] was “inactive” each time.
On to `Nc1ccc2cc(S(=O)(=O)O)cc(O)c2c1`, for which the outcome in [1], in test [2], in test [3], in test [4], in test [6] and in test [11] was inactive. Also, the compound was called inactive in test [12]. Besides, the Potency entry in [14], in [15], in [17], in [9], in test [10] and in test [16] was “inactive” each time. The Potency result in [13] was “inactive”.
Take `CCCCCCOc1ccccc1C(N)=O`: the outcome in test [1], in [2], in test [3], in [4], in test [5] and in [6] was inactive. Also, the compound was called inactive in test [7] and in test [8]. For the same compound, the Potency entry in test [18] was “inactive”. For the same compound, the Potency in test [14] was 23.7 µM (active); in test [15] it was 21.1 µM (active).
As to `Cc1ccccc1N=O`, the compound was called inactive in [1], in test [2], in test [3], in test [4], in [5] and in [6]. The result in test [7] and in [8] was inactive. Besides, the Potency result in [18], in test [14], in test [9] and in test [16] was “inactive” throughout.
As to `C=C(C)C(=O)OCC(C)(C)COC(=O)C(=C)C`, the compound was classed as inactive in test [1], in [2], in test [3], in test [4], in test [5] and in test [7]. Besides, the Potency entry in [14], in test [15], in [9] and in test [16] was “inactive” in each case.
On to `CCCCCCCCOS(=O)(=O)O`, for which the result in [1], in test [2], in [3], in [5], in test [6] and in test [7] was inactive. For the same compound, in test [19], the outcome was inactive. Also, the Potency entry in test [18], in test [14], in test [15], in test [17], in [9] and in test [16] was “inactive” each time.
With `C[C@@H](Oc1ccc(CNC(=O)c2cccnc2Oc2ccc3c(c2)OCO3)c(F)c1)C(=O)O`, the call in [1], in [2], in test [3], in test [4], in test [5] and in test [6] was inactive. In addition, the call in [7] and in test [8] was inactive. The Potency entry in test [18], in test [14], in test [15], in test [17], in test [9] and in test [16] was “inactive” each time.
Take `CCCCCCCCCCCCCC`: the compound was classed as inactive in [1], in test [2], in test [3], in test [4], in [5] and in [7]. For the same compound, the result in test [8] was inactive. Moreover, the Potency entry in test [14], in [15] and in test [17] was “inactive” in each case.
In the case of `CCNC(=O)C1CC(C)CCC1C(C)C` (centres undefined), the compound was classed as inactive in test [1], in test [2], in test [3], in test [5], in test [6] and in [7]. Moreover, the outcome in test [19] and in [8] was inactive. In addition, the Potency result in test [18], in test [14], in test [15], in test [9] and in test [16] was “inactive” in each case.
For `CCN(C)C(=O)Oc1cccc([C@H](C)N(C)C)c1`, the outcome in [1], in [2], in [3], in test [4], in [5] and in test [6] was inactive. Also, the result in [7], in test [8], in [11] and in test [12] was inactive. Besides, the Potency entry in [18], in test [14], in test [15], in test [17], in test [9] and in test [10] was “inactive” in each case. For the same compound, the Potency result in test [16] and in test [13] was “inactive” each time.
As for `CCCCOCCOC(=O)COc1nc(Cl)c(Cl)cc1Cl`, the compound was classed as inactive in test [1], in test [2], in test [3], in test [4], in test [5] and in test [6]. Besides, the outcome in [7] and in test [8] was inactive. The Potency entry in test [18], in test [14], in [17], in test [9] and in test [16] was “inactive” each time.
On to `CC1=CCC(C(C)C)=CC1`, for which the compound was called inactive in test [1], in test [2], in [3], in test [4], in test [5] and in test [6]. The compound was classed as inactive in [7] and in [8]. The Potency result in test [15], in [17], in [9] and in [16] was “inactive” each time.
For the compound `Nc1ccc(S(=O)(=O)Nc2ccc(Cl)nn2)cc1`, the outcome in [1], in [2], in test [3], in test [4], in test [5] and in [6] was inactive. Moreover, the call in test [7], in [8], in test [11] and in [12] was inactive. In addition, the Potency entry in test [14], in test [15], in [17], in test [9], in [10] and in test [16] was “inactive” in each case. Also, the Potency entry in test [13] was “inactive”.
As for `Nc1nnc(-c2cccc(Cl)c2Cl)c(N)n1`, the compound was classed as inactive in test [1], in [2], in test [3], in [4], in test [5] and in test [6]. In addition, the compound was called inactive in test [7]. For the same compound, the Potency result in [14], in test [15], in test [9] and in test [16] was “inactive” in each case.
As to `CC(=O)NCc1c(I)c(NC(C)=O)c(I)c(C(=O)O)c1I`, the call in [1], in [2], in test [3], in test [4], in test [5] and in test [7] was inactive. The compound was called inactive in [8], in test [11] and in test [12]. In addition, the Potency entry in test [14], in test [17], in test [9], in test [16] and in test [13] was “inactive” each time.
Turning to `Cc1ccc(S(=O)(=O)O)c(C)c1`, the call in test [1], in [2], in test [3], in [4], in test [5] and in test [6] was inactive. Also, the compound was classed as inactive in test [7] and in test [19]. Further, the Potency result in test [18], in test [14], in test [15], in test [17], in test [9] and in [16] was “inactive” throughout.
As for `CN(C)C(=O)CNC(=O)Cc1ccccc1`, the outcome in test [1], in test [2], in test [3], in [4], in test [5] and in test [6] was inactive. Moreover, the compound was classed as inactive in test [7] and in test [8]. The Potency result in [18], in test [14], in test [15], in [17], in test [9] and in test [16] was “inactive” in each case.
